Active and inactive are the calls of the source.

The results in this text go back to PubChem BioAssay.

For one assay, the target named is Albumin (Bos taurus) (UniProt P02769). Kind of assay: compounds binding labelled BSA control protein – biochemical, small-molecule microarray, Alexa647 label, 635/667 nm fluorescence, artefact control for SMM control protein annotation, profiling panel (AID 1118).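 Further: score merges 667 nm emission intensity and signal-to-noise per printed compound spot.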 The following applies: BSA-A647 binding, fluorescence 635 nm, higher = more signal.
Chain of Albumin (Bos taurus) (P02769 whole entry, looked up): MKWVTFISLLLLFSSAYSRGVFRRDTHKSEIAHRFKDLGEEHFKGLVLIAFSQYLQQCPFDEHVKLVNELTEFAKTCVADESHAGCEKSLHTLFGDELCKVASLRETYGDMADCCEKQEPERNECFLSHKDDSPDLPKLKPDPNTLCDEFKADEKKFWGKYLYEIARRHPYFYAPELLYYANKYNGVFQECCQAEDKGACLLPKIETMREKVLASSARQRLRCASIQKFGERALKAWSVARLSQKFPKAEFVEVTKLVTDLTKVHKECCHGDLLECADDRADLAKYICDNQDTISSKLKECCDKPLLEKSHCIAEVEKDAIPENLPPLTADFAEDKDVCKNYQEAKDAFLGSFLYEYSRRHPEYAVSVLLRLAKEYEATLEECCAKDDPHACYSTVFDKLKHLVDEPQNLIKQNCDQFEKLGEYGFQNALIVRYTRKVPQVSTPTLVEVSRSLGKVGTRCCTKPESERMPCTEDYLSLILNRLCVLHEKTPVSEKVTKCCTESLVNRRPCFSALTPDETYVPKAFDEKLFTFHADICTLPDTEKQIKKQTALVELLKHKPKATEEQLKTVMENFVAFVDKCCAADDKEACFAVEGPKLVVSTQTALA
A short description of assay [1]: probe aXIP binding to arrayed compounds – biochemical, NeuroSMM set, 635/667 nm fluorescence, primary screen (AID 1119).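 Further: probe is the protein aXip251-270 applied at 1 µg/mL to compound-printed slides; binding of probe to printed compounds measured as 667 nm fluorescence plus signal to noise.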 The settings on record: small-molecule microarray, higher = more signal, called active from +8 up or from −8 down.
Assay [2] can be described thus: probe aNOTCH3 binding on compound microarray – biochemical, small-molecule microarray, 635/667 nm fluorescence, primary screen (AID 1120).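 Further: probe is a biotin-tagged antibody raised against NOTCH3 rather than NOTCH3 protein; score merges spot fluorescence near 667 nm with spot signal to noise.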 The following applies: higher = more signal.
A short description of assay [3]: probe aNOTCH2 binding on compound microarray – biochemical, small-molecule microarray, 635/667 nm fluorescence, primary screen (AID 1121).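 Further: score merges feature fluorescence read at 667 nm with its signal to noise.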 The following applies: higher = more signal.
Assay [4] addresses Carbonic anhydrase 2 (Homo sapiens) (UniProt P00918). The experiment in a line: compounds binding carbonic anhydrase 2 – biochemical, small-molecule microarray, Alexa647-labelled CAII, profiling panel (AID 1122). The settings on record: CAII-A647 binding fluorescence, higher = more signal.
Assay [5] can be described thus: COS7 lysate on small-molecule microarray, probe aHis, 635 nm (AID 1123).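 Further: z-score combines 667nm fluorescence intensity with signal-to-noise per printed compound spot.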 The following applies: COS7 cell lysate, fluorescence, higher = more signal.
Assay [6] can be described thus: probe aLAP1 signal on lysate-treated microarray – cell lysate, small-molecule microarray, COS7 lysate, primary screen (AID 1124).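 Further: lysate comes from COS7 cells expressing LAP1 and is applied at 0.3 µg/mL; score merges spot fluorescence near 667 nm with signal-to-noise over triplicate slides.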 The following applies: probe aLAP1, fluorescence, higher = more signal.
In the next assay the test system is Sam68 (KHDRBS1). The experiment in a line: compounds binding KHDRBS1 protein – biochemical, small-molecule microarray, 635 nm fluorescence, primary screen (AID 1125).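 Further: score merges 667 nm channel intensity with signal to noise over triplicate slides.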 The following applies: higher = more signal.
In assay [7] the test system is Chordin-like protein 2 (CHRDL2). The experiment in a line: compounds binding chordin-like 2 – biochemical, small-molecule microarray, 635 nm fluorescence, primary screen (AID 1126).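 Further: printed compound slides probed with Chrdl2 protein at 4 µg/mL for 1 h at 4 C; score merges 667 nm emission intensity with signal to noise over three replicate slides.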 The following applies: fluorescence 635 nm, higher = more signal.
In assay [8] the target is Concanavalin-A (Canavalia ensiformis) (UniProt P02866). Kind of assay: compounds binding concanavalin A lectin – biochemical, small-molecule microarray, Alexa647 label, 635 nm, artefact control for SMM control protein annotation, primary screen (AID 1127).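 Further: z combines 667 nm emission intensity with signal-to-noise across three replicate slides.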 The following applies: ConA-A647 binding fluorescence, higher = more signal.
Chain of Concanavalin-A (Canavalia ensiformis) (P02866 whole entry, looked up): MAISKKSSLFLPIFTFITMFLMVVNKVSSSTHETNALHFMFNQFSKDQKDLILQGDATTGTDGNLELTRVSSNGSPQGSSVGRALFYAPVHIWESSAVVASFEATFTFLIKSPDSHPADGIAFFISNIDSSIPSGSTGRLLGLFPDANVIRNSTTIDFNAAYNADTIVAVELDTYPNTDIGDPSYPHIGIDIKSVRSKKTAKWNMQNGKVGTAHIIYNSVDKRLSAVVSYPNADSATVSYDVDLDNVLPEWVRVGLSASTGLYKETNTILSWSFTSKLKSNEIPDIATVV
Assay [9] is described as follows: compounds binding Alexa647 anti-His antibody – biochemical, small-molecule microarray, 635 nm fluorescence, artefact control for SMM control protein annotation, primary screen (AID 1128).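 Further: score merges feature fluorescence with signal-to-noise for each printed compound spot.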 The settings on record: higher = more signal.
Assay [10] concerns Human papillomavirus type 1a E7 protein (residues 1-88). Kind of assay: HPV1a E7 small-molecule binders, primary screen, biochemical, small-molecule microarray, residues 1-88, 635 nm (AID 1129). The following applies: small-molecule microarray binding, fluorescence 635 nm; higher = more signal.
Assay [11] concerns the target Focal adhesion kinase 1 (Homo sapiens) (UniProt Q05397). The experiment in a line: PTK2 protein binding on printed compound slides – biochemical, small-molecule microarray, 635/667 nm fluorescence, BSA, DTT, primary screen (AID 1130).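 Further: composite of spot emission at 667 nm and signal to noise over triplicate slides.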 The settings on record: 635 nm fluorescence, higher = more signal.
Assay [12] concerns Fibrinogen (Alexa647-labelled). The experiment in a line: Alexa647-fibrinogen binding to printed small molecules – biochemical, small-molecule microarray, 635/667 nm fluorescence, artefact control for SMM control-protein annotation, profiling panel (AID 1131).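 Further: z-score merges 667 nm fluorescence with per-spot signal-to-noise over triplicate slides.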 The following applies: fibrinogen-A647 binding fluorescence, higher = more signal.
The target of assay [13] is Follistatin (Homo sapiens) (UniProt P19883). Kind of assay: FST protein binding to printed compounds – biochemical, small-molecule microarray, 635/667 nm fluorescence, primary screen (AID 1132). The settings on record: 635 nm fluorescence, higher = more signal.
Chain of Follistatin (Homo sapiens) (P19883 whole entry, looked up): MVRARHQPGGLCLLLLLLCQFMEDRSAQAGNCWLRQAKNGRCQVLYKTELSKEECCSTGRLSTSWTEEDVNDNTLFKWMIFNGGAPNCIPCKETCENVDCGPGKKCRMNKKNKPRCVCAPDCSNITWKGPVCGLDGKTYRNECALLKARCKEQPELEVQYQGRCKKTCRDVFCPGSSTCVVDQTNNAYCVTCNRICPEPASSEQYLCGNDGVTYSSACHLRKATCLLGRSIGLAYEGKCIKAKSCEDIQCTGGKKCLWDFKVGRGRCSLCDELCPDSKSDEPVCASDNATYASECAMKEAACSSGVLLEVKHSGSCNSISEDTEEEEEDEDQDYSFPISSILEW
The target of assay [14] is Fibroblast growth factor 2 (Homo sapiens) (UniProt P09038). The experiment in a line: basic fibroblast growth factor binding to printed compounds – biochemical, small-molecule microarray, 635/667 nm fluorescence, primary screen (AID 1133). The following applies: FGF2, fluorescence 635/667, higher = more signal.
Chain of Fibroblast growth factor 2 (Homo sapiens) (P09038 whole entry, looked up): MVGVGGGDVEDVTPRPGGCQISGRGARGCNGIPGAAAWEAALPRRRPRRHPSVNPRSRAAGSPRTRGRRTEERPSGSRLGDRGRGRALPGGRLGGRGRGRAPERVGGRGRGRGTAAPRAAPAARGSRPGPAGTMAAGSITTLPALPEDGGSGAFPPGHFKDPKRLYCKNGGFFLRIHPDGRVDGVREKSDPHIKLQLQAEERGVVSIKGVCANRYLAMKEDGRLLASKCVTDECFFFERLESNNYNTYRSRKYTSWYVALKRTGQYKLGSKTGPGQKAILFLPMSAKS
Assay [15] can be described thus: JC-1 mitochondrial potential readout, lung cancer cells – cell-based, A549, JC-1 fluorescence, basal, 24 h, 100 nL, profiling panel (AID 1138).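 Further: A549 lung adenocarcinoma cells under basal conditions with no added stimulus; test concentration not given here.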 The settings on record: higher = more signal.
The test system of a further assay is Lefty1. Kind of assay: Lefty1 protein binding to printed compounds – biochemical, small-molecule microarray, 635/667 nm fluorescence, primary screen (AID 1139). The following applies: fluorescence 635/667, higher = more signal.
In assay [16] the test system is wheat germ agglutinin (Triticum aestivum), Alexa647-labelled. The experiment in a line: Alexa647-WGA lectin binding to printed small molecules – biochemical, small-molecule microarray, 635/667 nm fluorescence, artefact control for SMM control-protein annotation, profiling panel (AID 1140).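 Further: score merges 667 nm feature emission with signal to noise over triplicate slides.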 The settings on record: WGA-A647 binding, 635 nm fluorescence, higher = more signal.

The target of assay [17] is Luciferin 4-monooxygenase (Photinus pyralis) (UniProt P08659). Kind of assay: inhibition of purified Photinus pyralis luciferase – biochemical, luminescence, purified enzyme, 2006 set, primary screen (AID 1141).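 Further: cell-free assay with purified firefly luciferase at 100 ng per well in PBS; test concentration not given here.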 The following applies: purified firefly luciferase, SteadyGlo luminescence, 30 min; higher = more signal, called active from +8 up or from −8 down.
Chain of Luciferin 4-monooxygenase (Photinus pyralis) (P08659 whole entry, looked up): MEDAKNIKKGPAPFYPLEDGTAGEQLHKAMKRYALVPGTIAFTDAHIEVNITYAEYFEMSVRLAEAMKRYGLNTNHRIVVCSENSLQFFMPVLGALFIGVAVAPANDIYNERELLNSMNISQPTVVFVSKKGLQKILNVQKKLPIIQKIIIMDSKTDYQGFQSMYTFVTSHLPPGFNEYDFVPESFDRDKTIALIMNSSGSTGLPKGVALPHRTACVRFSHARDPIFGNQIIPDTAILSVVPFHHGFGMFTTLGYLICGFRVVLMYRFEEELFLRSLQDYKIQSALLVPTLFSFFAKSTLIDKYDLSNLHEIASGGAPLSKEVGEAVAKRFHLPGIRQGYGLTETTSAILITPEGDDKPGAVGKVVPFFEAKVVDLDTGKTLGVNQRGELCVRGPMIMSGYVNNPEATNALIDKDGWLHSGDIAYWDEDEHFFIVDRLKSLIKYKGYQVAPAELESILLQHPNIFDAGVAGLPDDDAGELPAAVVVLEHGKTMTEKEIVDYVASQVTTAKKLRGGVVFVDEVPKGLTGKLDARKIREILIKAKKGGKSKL

Chain of Focal adhesion kinase 1 (Homo sapiens) (Q05397 whole entry, looked up): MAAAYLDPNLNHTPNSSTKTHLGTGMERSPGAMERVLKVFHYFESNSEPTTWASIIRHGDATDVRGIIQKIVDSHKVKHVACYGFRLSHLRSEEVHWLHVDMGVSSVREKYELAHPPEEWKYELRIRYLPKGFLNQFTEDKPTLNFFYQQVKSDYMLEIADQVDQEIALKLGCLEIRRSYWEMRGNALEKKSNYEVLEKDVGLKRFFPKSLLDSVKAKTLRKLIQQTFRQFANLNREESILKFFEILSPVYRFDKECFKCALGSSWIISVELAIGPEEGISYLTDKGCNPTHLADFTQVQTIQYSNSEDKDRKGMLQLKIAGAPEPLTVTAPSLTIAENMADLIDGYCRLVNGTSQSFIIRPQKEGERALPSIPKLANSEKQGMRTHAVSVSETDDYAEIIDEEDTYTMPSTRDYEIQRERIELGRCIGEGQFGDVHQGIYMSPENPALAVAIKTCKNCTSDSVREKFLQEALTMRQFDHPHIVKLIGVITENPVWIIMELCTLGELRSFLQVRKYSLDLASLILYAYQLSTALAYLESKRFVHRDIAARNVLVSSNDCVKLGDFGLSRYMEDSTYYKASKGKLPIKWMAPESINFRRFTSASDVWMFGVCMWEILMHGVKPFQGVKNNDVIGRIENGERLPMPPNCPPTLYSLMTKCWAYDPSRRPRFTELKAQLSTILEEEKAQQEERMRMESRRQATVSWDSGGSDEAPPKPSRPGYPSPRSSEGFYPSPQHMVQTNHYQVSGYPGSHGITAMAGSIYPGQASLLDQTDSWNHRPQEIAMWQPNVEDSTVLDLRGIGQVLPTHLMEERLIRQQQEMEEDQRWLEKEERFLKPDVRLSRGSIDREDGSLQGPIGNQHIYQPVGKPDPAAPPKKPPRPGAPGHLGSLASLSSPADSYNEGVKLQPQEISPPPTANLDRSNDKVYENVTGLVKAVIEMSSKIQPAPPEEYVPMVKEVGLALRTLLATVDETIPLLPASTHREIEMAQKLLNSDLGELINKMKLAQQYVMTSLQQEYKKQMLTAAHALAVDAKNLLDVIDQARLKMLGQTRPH

Turning to `C=C(CCCC)/C(=C/C[C@@H](OC(=O)c1ccncc1)c1ccc(CO)o1)c1cnc2ccccc2c1`, the composite z-score amounted to 0.667 in the assay with Albumin (Bos taurus); 0.382 in assay [2]; 0.0626 in assay [3]; 0.956 in assay [4]; 2.33 in assay [5]; 0.405 in assay [6]. Besides, the composite z-score with Sam68 (KHDRBS1) stood at 1.31; in assay [7], 1.45; in assay [8], 1.18; in assay [9], 1.24; in [10] it was 0.723; in assay [11] it was 1.64. The composite z-score in [12] is 0.878; in assay [13], 1.46; in assay [14], 1.69; with Lefty1, 1.65; in [16], 1.22. In addition, the composite Z-score in [1] was 1.04 (inactive). The values for the z-score in [15] and in assay [17] were 0.146 and -3.5 (inactive), respectively.

With `CCC#CCN(Cc1ccccc1Br)[C@H](/C=C/c1ccccc1)[C@@H](O)Cc1ccccc1`, the composite z-score is -0.904 with Albumin (Bos taurus); -0.132 in [2]; -0.145 in [3]; -0.225 in assay [4]; 0.301 in assay [5]; 0.162 in assay [6]. In addition, the composite z-score with Sam68 (KHDRBS1) was -1.13; in [7], -1.16; in [8] it was -0.779; in [9], 0.017; in [10], -0.518; in [11], -0.0168. Besides, the composite z-score in assay [12] was -0.58; in assay [13] it was -0.886; in [14], -1.48; with Lefty1, -0.978; in assay [16] it was -0.518. In assay [1], the composite Z-score was 0.12 (inactive). In addition, the z-score in [15] was -0.565; in assay [17], -0.686 (inactive).

Regarding `O=C1OCCC=C[C@H]2OC34C=CCN(Cc5ccccc5)C(=O)[C@H]3N(CCO)C(=O)[C@@H]4C12` (stereo not given in full), the composite z-score was -0.121 in the assay with Albumin (Bos taurus); -0.0967 in assay [2]; -0.19 in [3]; 0.459 in assay [4]; -0.59 in [5]; -0.227 in assay [6]. Moreover, the composite z-score in the assay with Sam68 (KHDRBS1) was -1.04; in assay [7], -0.849; in [8], -1.18; in assay [9], -0.954; in assay [10], -1.18; in assay [11] it was -0.616. For the same compound, the composite z-score was -1.89 in [12]; -1.21 in assay [13]; -0.379 in assay [14]; -0.705 in the assay with Lefty1; -2.09 in [16]. Further, the composite Z-score in [1] is -0.141 (inactive). Moreover, the results for the z-score in assay [15] and in assay [17] were 0.252 and -0.678 (inactive), respectively.

Consider `CO[C@H]1COC(=O)[C@H](C)NC(=O)CC=C[C@@H](C)[C@H](NS(=O)(=O)c2ccc(C)cc2)COC(=O)CC=C[C@@H]1C`, for which the composite z-score with Albumin (Bos taurus) was -0.524; in assay [2], -0.152; in assay [3], -0.146; in assay [4], 0.651; in assay [5] it was -0.616; in assay [6], -0.177. Besides, the composite z-score with Sam68 (KHDRBS1) is -1.03; in assay [7] it was 1.41; in assay [8], -0.206; in assay [9], -0.0701; in assay [10] it was -0.64; in assay [11], -0.522. The composite z-score in assay [12] is -1.3; in assay [13], 1.28; in assay [14] it was 0.708; with Lefty1, 1.35; in assay [16] it was -0.955. The composite Z-score in [1] was 0.0426 (inactive). Besides, the z-score was 0.507 in assay [15] and -0.217 (inactive) in assay [17].

Regarding `CCOC(=O)C1=C[C@@H](c2ccccc2)N(S(=O)(=O)c2ccc(C)cc2)[C@H]1c1ccc(F)cc1`, the composite z-score was 0.823 in the assay with Albumin (Bos taurus); 0.0836 in assay [2]; 0.111 in [3]; 0.283 in assay [4]; 1.57 in [5]; 0.284 in assay [6]. In addition, the composite z-score with Sam68 (KHDRBS1) was 1.16; in assay [7] it was -0.0043; in [8], 1.12; in [9], 0.986; in assay [10], 1.14; in assay [11] it was 1.23. Also, the composite z-score in [12] worked out at 0.995; in [13], 1.06; in assay [14], 0.47; in the assay on Lefty1, 0.207; in assay [16], 1.08. In addition, the composite Z-score in [1] is -0.263 (inactive). Moreover, the values for the z-score in assay [15] and in assay [17] were 0.994 and 1.54 (inactive), respectively.

For `COc1cc([C@@H]2N[C@H](C(=O)O)Cc3c2[nH]c2ccccc32)cc(OC)c1OC`, the composite z-score with Albumin (Bos taurus) was 0.1; in assay [2] it was 0.059; in assay [3], -0.089; in assay [4], -0.0165; in [5], -0.0553; in [6], 0.238. Moreover, the composite z-score with Sam68 (KHDRBS1) came to 0.0713; in [7], 0.475; in assay [8], 0.245; in [9], 0.386; in assay [10] it was 0.431; in assay [11] it was 0.161. Moreover, the composite z-score amounted to 0.514 in assay [12]; 0.275 in assay [13]; 0.254 in assay [14]; 0.531 in the assay with Lefty1; 0.373 in assay [16]. Besides, the composite Z-score in assay [1] is -0.651 (inactive). The z-score in [15] is 0.559; in assay [17] it was -0.538 (inactive).

In the case of `Cc1ccc(S[C@]2(C(=O)O)CC(=O)N(Cc3ccccc3)[C@@H]2c2ccc(CO)cc2)cc1`, the composite z-score in the assay with Albumin (Bos taurus) is -0.0554; in [2], -0.0328; in [3] it was -0.154; in assay [4], 0.724; in [5], 1.02; in [6], 0.623. The composite z-score in the assay with Sam68 (KHDRBS1) was 0.401; in [7], -0.852; in assay [8], -0.467; in assay [9], -0.846; in assay [10], 0.0745; in assay [11], -0.412. Moreover, the composite z-score in assay [12] was 0.0619; in [13], -0.256; in [14], 0.0167; in the assay on Lefty1 it was -0.532; in assay [16] it was 0.0681. Also, the composite Z-score in assay [1] was 1.28 (inactive). The z-score in assay [15] is 1.31; in assay [17], -1.32 (inactive).

As for `COCCCNC(=O)[C@@]1(Sc2ccc(C)cc2)CC(=O)N(Cc2cc(C(F)(F)F)cc(C(F)(F)F)c2)[C@@H]1c1ccc(CO)cc1I`, the composite z-score with Albumin (Bos taurus) is -0.306; in [2] it was -0.227; in assay [3] it was -0.133; in assay [4], 0.85; in [5], 0.57; in assay [6], -0.874. The composite z-score was -0.955 in the assay on Sam68 (KHDRBS1); -1.19 in assay [7]; -0.82 in [8]; -0.21 in assay [9]; -1.1 in assay [10]; 0.144 in assay [11]. For the same compound, the composite z-score in assay [12] is -1.86; in [13], -0.993; in assay [14], -0.511; in the assay with Lefty1 it was -1.66; in assay [16] it was -1.1. Also, the composite Z-score in assay [1] was 0.297 (inactive). Moreover, the values for the z-score in assay [15] and in assay [17] were 0.915 and -0.503 (inactive), respectively.
